This is a sample that favours compounds with a hit; in the whole collection about 11% have one here.
G9a inh = inhibitors of human histone lysine methyltransferase G9a | Q96KQ7 | Potency, µM (highest dose often 102 µM), usual class: inhibitors | actives 8.8% (n = 350,000) | G9a H3K9 monomethylation, AlphaScreen, 2 h; note: nearly all actives have a fitted effect of over 75% in size
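Using a bead-based AlphaScreen, monomethylated H3K9 product from 2 h room-temperature reactions (G9a 20 nM, peptide 500 nM, SAM 20 uM) was detected with 0.5 ug/mL rabbit anti-H3K9me1 antibody.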
L3MBTL1 inh = L3MBTL1 (human) inhibition. Q9Y468. AlphaScreen L3MBTL1–H3K9me1 peptide binding. Potency, µM (top dose mostly 57.1 µM), actives largely listed as inhibitors. actives 0.66% (n = 230,000). AID 485360; note: nearly all actives have a fitted effect of over 60% in size
Target sequence (Q9Y468 whole entry, looked up): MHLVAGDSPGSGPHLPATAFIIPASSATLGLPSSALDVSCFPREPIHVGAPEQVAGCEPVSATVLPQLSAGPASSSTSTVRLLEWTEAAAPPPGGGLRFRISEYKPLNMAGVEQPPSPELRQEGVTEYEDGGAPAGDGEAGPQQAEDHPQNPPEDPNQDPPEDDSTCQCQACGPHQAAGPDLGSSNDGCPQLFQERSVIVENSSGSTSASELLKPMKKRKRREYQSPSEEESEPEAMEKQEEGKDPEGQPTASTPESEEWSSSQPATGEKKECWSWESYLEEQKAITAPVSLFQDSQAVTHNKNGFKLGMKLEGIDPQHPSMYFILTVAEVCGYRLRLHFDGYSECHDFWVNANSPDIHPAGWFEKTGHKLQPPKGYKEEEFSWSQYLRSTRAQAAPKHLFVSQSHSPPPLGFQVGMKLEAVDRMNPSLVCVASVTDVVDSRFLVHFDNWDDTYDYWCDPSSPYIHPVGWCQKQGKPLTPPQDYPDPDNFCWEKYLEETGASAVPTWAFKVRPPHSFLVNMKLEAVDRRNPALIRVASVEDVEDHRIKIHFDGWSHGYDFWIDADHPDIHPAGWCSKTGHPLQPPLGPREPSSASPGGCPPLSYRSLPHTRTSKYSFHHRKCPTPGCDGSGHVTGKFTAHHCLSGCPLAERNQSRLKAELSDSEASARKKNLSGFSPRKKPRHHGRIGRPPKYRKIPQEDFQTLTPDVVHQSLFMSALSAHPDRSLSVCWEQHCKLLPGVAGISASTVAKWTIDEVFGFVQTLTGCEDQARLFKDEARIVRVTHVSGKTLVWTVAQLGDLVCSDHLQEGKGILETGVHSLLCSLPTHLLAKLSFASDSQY
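Displacement of a biotinylated histone H3(1-15) peptide monomethylated at Lys9 (75 nM) from L3MBTL1 (50 nM) was measured by AlphaScreen after a 30 min room-temperature compound incubation; cefsulodin titration served as intraplate control.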
HP1b binding inh = blocks HP1-beta chromodomain binding to methylated histone tails. AID 540317. actives 0.56% (n = 390,000). P83916. AlphaScreen HP1-beta / biotin-H3K9me3 peptide binding. Potency, µM (titrated, usually from 114 µM), most hits filed as inhibitors; note: nearly all actives have a fitted effect of over 70% in size
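HP1-beta protein (50 nM final) preincubated 30 min at room temperature with biotinylated H3(1-18)K9me3 peptide (50 nM) in PBS pH 7.4, 0.01% Tween-20, then compound added for 30 min. AlphaScreen streptavidin donor/nickel chelate acceptor beads (10 ug/mL final), 30 min dark, luminescence read.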
BAZ2B block = BAZ2B (human) inhibition. Potency, µM (doses to about 114 µM), hits mostly inhibitors. AID 504333. actives 4.4% (n = 360,000). AlphaScreen BAZ2B-H3K14Ac peptide displacement; note: nearly all actives have a fitted effect of over 60% in size
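Multi-concentration screen (max 110 uM) measuring displacement of acetylated histone H3 peptide from BAZ2B by AlphaScreen, using 50 nM protein, 50 nM peptide and 10 ug/mL streptavidin donor plus Ni-chelate acceptor beads.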
JMJD2A Tudor = inhibitors of human JMJD2A Tudor domain; O75164; AlphaScreen JMJD2A-Tudor / H3K4me3 peptide binding; Potency, µM (series often up to 114 µM), actives largely listed as inhibitors; actives 4.4% (n = 390,000); AID 504339; note: nearly all actives have a fitted effect of over 50% in size
Each line names hits and unclear results; the compound was inactive in the other large screens. Calls come from the whole dose curve; as a rule, active = well fitted inhibition curve with a large enough effect; inconclusive = small, poorly fitted or top-dose-only effect; inactive = no such curve, though single readings can be large or run the other way.

CCNC(=S)NNC(=O)c1cccnc1	none
COc1ccc(CCNC(=O)c2c[nH]n3c(=O)c(Cc4ccccc4Cl)c(C)nc23)cc1OC	none (no result: L3MBTL1 inh)
CC1(C)CC(=O)C2=C(C1)NC1=C(C(=O)c3ccccc31)C2c1ccc(Cl)cc1 (configuration not stated)	G9a inh inconclusive, L3MBTL1 inh inconclusive, HP1b binding inh inconclusive, BAZ2B block 11.2µM, JMJD2A Tudor 15.8µM
O=C(N/N=C/c1ccc[nH]1)c1cc2ccccc2cc1O	G9a inh 79.4µM, BAZ2B block 39.8µM, JMJD2A Tudor inconclusive (no result: L3MBTL1 inh)
CCCC(C(=O)Nc1cccc(S(=O)(=O)N2CCCC2)c1)c1ccccc1 (configuration not stated)	G9a inh 16µM
CC1Cc2ccccc2N1C(=O)COC(=O)c1c2c(nc3ccccc13)CCCCC2 (configuration not stated)	G9a inh 2µM, HP1b binding inh inconclusive
COc1cccc(C(c2sc3ncnn3c2O)N2CCc3ccccc3C2)c1 (configuration not stated)	G9a inh 7.1µM
CC(C)(C)c1csc(NC(=O)Cc2cccs2)n1	G9a inh 50.1µM, BAZ2B block 50.1µM
COCCCNCCCOc1ccc(C)cc1Br	G9a inh inconclusive, BAZ2B block 50µM, JMJD2A Tudor 3.5µM
COc1cccc(N2CCN(C(=O)c3cc(-c4ccc(F)cc4)[nH]c3C)CC2)c1	G9a inh inconclusive, HP1b binding inh inconclusive, JMJD2A Tudor inconclusive (no result: L3MBTL1 inh)
S=c1nccc(-c2ccc(Cl)cc2)[nH]1	none
CCCCN(CC)Cc1ccc(CNC(=S)Nc2ccc(C)cc2Cl)o1	G9a inh 35µM (no result: L3MBTL1 inh)
CC(C)CCNC(=O)c1ccc(-n2cnc3cccnc32)cc1	none (no result: L3MBTL1 inh)
CCC(C)N=C1Sc2nc3ccc(C)cc3cc2CN1CCOC (configuration not stated)	G9a inh 5.01µM, JMJD2A Tudor 44.7µM
CCOC(=O)c1cnc(-n2nc(C)cc2C)nc1N1CCOCC1	G9a inh 79µM
CC(C)c1ccc(C2CC(=O)N3CN(Cc4ccco4)CSC3=C2C#N)cc1 (configuration not stated)	G9a inh 2.8µM, HP1b binding inh inconclusive, BAZ2B block 50µM, JMJD2A Tudor 40µM
COc1ccc(NC(=O)CCCn2nc(C)c3sc4ccccc4c3c2=O)cc1	none (no result: L3MBTL1 inh)
O=C(NN1CCOCC1)c1ccc(Cl)s1	none (no result: G9a inh)
Cn1cc(/C=C2\SC(=O)N(c3ccccc3)C2=O)c2ccccc21	none
CCOCCn1c(SCCCc2ccccc2)nc2c1c(=O)[nH]c(=O)n2C	JMJD2A Tudor inconclusive
CCOc1ccc(Cc2n[nH]c(=S)n2Cc2ccccc2)cc1	G9a inh 1.1µM, JMJD2A Tudor 45µM
C=CCOC(=O)Nc1c(C(=O)OC)[nH]c2ccccc12	G9a inh 50µM
CCCCCOC(=O)CCN1C(=O)/C(=C2\SC(=S)N(CCC(=O)OCCCCC)C2=O)SC1=S	BAZ2B block inconclusive (no result: G9a inh)
Cc1ccc2c(c1)C1(C=CC(=O)C=C1)CC(=O)N2C	none (no result: G9a inh, L3MBTL1 inh, BAZ2B block)
O=C(NC(=O)c1cnccc1C(F)(F)F)Nc1ccccc1	none
COc1ccc(NC(=O)c2ccc(-c3cccc(Cl)c3C)o2)cc1	none (no result: L3MBTL1 inh)
Cc1ccc(Nc2nnc(SCC(=O)NCCN3C(=O)CSC3=O)s2)cc1C	G9a inh 28.2µM
CC(=O)c1ccc(NC(=O)CCc2c(C)nn(-c3ccc4nnc(C)n4n3)c2C)cc1	none (no result: L3MBTL1 inh)
Cc1ccc2oc(C(=O)Nc3ccc(S(=O)(=O)Nc4nccc(C)n4)cc3)cc(=O)c2c1	none (no result: L3MBTL1 inh)
c1cncc(Nc2nc(-c3cccnc3)cs2)c1	G9a inh inconclusive
CNC(=O)c1ccsc1NC(=O)c1coc2ccccc2c1=O	G9a inh 50µM
CCC(C(=O)N1CCN(c2ccccc2)CC1)n1c(C)c2cnn(-c3ccccc3)c(=O)c2c1C (configuration not stated)	none (no result: L3MBTL1 inh)
COc1ccc(-c2ccc(-c3nc4ccc(C)cn4c3NC3CCCCC3)cc2OC)cc1	BAZ2B block 44.7µM, JMJD2A Tudor 39.8µM
O=c1cc(-c2ccccc2Cl)oc2c(NS(=O)(=O)c3cc(Cl)cc(Cl)c3O)ccc(O)c12	G9a inh 50µM, BAZ2B block 50µM, JMJD2A Tudor 56µM
CCc1nnc(NC(=O)CSc2nnc(-c3cc4ccccc4cc3O)n2CC)s1	G9a inh 28µM
CCN(CC)CCCOc1ccc(C)cc1Br	G9a inh 20µM, HP1b binding inh inconclusive, BAZ2B block 79µM, JMJD2A Tudor 14µM (no result: L3MBTL1 inh)
CC[n+]1c(/C=C/C=C/N(C(C)=O)c2ccccc2)sc2cc(OC)ccc21	G9a inh inconclusive, HP1b binding inh inconclusive, BAZ2B block 44.7µM, JMJD2A Tudor 56.2µM
O=C(Nc1cccc(S(=O)(=O)N2CCOCC2)c1)c1ccccn1	G9a inh 25µM, BAZ2B block inconclusive (no result: L3MBTL1 inh)
CCCOc1ccccc1-c1nc(SCC(=O)c2ccccc2)n[nH]1	none (no result: L3MBTL1 inh)

High-throughput results as filed in PubChem BioAssay.
